Screens: PubChem, several laboratories
SENP6 block – inhibitors of human SENP6 protease. 330,000 tested, 1.8% active. inhibition, % at 10 µM. AID 2599. Recombinant SENP6 catalytic domain, aminoluciferin luminescence;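 active = inhibition above about 50% at the single tested dose, limit read from the data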;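 note: plate controls were DMSO wells with enzyme for no effect and DMSO wells lacking enzyme for full effect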
HSP90 refold inh – inhibitors of HSP90 luciferase refolding in rabbit reticulocyte lysate. luciferase refolding luminescence, 3 h. inhibition, % at 5.6 µM. 290,000 tested, 0.91% active. AID 1789;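 active = inhibition above the screen-wide mean plus 3 SD, computed separately per campaign, cut at about 16% in these data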;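 note: 0% = DMSO wells and 100% = 60 µM geldanamycin wells; inhibitors lower the luminescence because luciferase stays unfolded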
LGR2 inh – blocks bursicon-induced cAMP signaling via Drosophila LGR2; HEK293 LGR2, CRE-luciferase, bursicon-stimulated, 4 h; inhibition, % at 9.99 µM; 380,000 tested, 0.35% active; AID 720647;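 active = drop in luminescence signal, shown as inhibition above about 50% in the replicate tests, limit read from the data, passing the limit was not always enough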;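 note: agonist challenge used bursicon conditioned medium at about half maximal strength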
SENP7 inh – inhibitors of human SENP7 protease | recombinant SENP7, Z-RLRGG-aminoluciferin luminescence, 40 min | 330,000 tested, 1.5% active | inhibition, % at 5 µM | Q9BQF6;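 active = inhibition above about 50% at the single test dose, limit read from the data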;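 note: plate controls were DMSO with enzyme for no effect and no enzyme buffer wells for full effect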
Target sequence (Q9BQF6 706-1050 limits assumed): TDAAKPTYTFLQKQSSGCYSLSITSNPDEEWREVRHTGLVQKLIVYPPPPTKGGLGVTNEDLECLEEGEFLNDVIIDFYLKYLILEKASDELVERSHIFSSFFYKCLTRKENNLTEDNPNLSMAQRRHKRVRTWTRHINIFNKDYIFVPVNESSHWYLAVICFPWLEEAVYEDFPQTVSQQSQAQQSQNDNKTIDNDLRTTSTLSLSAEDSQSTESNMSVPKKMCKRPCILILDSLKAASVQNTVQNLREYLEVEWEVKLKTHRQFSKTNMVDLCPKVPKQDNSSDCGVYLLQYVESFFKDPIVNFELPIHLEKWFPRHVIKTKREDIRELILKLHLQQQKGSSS
SENP8 block-1 – inhibitors of human SENP8 protease; Q96LD8; purified SENP8, Z-RLRGG-aminoluciferin cleavage, luminescence; inhibition, % at 10 µM; 330,000 tested, 1.2% active; AID 2540; in the data active = inhibition above about 50%
Target sequence (Q96LD8 whole entry, looked up): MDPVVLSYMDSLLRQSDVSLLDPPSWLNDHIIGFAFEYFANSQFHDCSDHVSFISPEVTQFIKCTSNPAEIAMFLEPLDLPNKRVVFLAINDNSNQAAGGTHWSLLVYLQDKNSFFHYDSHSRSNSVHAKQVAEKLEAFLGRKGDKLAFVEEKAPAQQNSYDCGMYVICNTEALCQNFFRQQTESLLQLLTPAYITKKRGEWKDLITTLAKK
SENP8 block-2 – inhibitors of human SENP8 protease | AID 602440 | Q96LD8 | 360,000 tested, 0.64% active | inhibition, % at 20 µM | recombinant SENP8, Nedd8 substrate fluorescence; in the data active = inhibition mostly above about 40%, no sharp cut-off; inactive = mostly below about 27%
SENP8 confirm – human SENP8 inhibition, confirmed; Recombinant SENP8, Z-RLRGG-aminoluciferin luminescence, 60 min; shares compounds with SENP7 inh; AID 488912; 6,200 tested, 40% active; inhibition, % at 12.5 µM;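 active = mean inhibition across replicates above about 50%, limit read from the data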
SENP6 conf – confirmation of human SENP6 protease inhibitors. recombinant SENP6, Z-RLRGG-aminoluciferin luminescence. AID 488915. inhibition, % at 12.5 µM. shares compounds with SENP7 inh. 6,200 tested, 58% active
SENP7 conf – confirmation of human SENP7 protease inhibitors | recombinant SENP7, Z-RLRGG-aminoluciferin luminescence, 40 min | inhibition, % at 12.5 µM | 6,200 tested, 69% active | shares compounds with SENP7 inh
Casp3 select – caspase-3 inhibition (SENP selectivity assay). shares compounds with SENP7 inh. purified caspase-3, Z-DEVD-aminoluciferin luminescence, 60 min. inhibition, % at 12.5 µM. 6,200 tested, 60% active. AID 488918;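 active = mean inhibition above about 50%, limit read from the data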;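 note: plate controls were enzyme with DMSO for no effect and wells without caspase-3 for full effect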
Luc interf – interferes with luciferase luminescence in SENP counter-screen; Pre-incubated SENP8/Z-RLRGG-aminoluciferin, luciferase luminescence interference; inhibition, % at 12.5 µM; AID 488919; shares compounds with SENP7 inh; 6,200 tested, 39% active;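 active = mean inhibition above about 50% when retested at one dose, limit read from the data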;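 note: plate controls were DMSO wells with completed reaction for no effect and substrate without enzyme for full effect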
Starred values were filed as active, the others as inactive. A selection: hits, their analogues and other compounds. The true share with any hit is near 2.3%.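 Rule for the calls, unless noted: active = mean inhibition above about 50% in the one-dose retest (limit read from the data); inactive = the rest.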

Screening COc1ccc(C(=O)Nc2sc3c(c2C#N)CCN(C(C)=O)C3)cc1 returned SENP6 block 79*, HSP90 refold inh 1, LGR2 inh -22, SENP7 inh 6, SENP8 block-1 4, SENP8 block-2 -362, SENP8 confirm -21, SENP6 conf -16, SENP7 conf -5, Casp3 select -7 and Luc interf -4.
For Cc1cccc(NC(=O)c2ccc(F)c(S(=O)(=O)NCc3ccco3)c2)c1 the results were SENP6 block 52*, HSP90 refold inh 1, LGR2 inh -2, SENP7 inh 36, SENP8 block-1 38, SENP8 block-2 -4, SENP8 confirm 39, SENP6 conf 33, SENP7 conf 63*, Casp3 select 44 and Luc interf 51*.
Screening Cc1noc(C)c1S(=O)(=O)N(C)C[C@H]1Oc2ccc(NC(=O)CCCCCC(=O)Nc3ccccc3N)cc2CC(=O)N([C@H](C)CO)C[C@@H]1C returned LGR2 inh -27.
`O=C(/C=C/c1ccccc1[N+](=O)[O-])Nc1ccccc1` gave SENP6 block 90*, HSP90 refold inh 2, LGR2 inh -73, SENP7 inh 87*, SENP8 block-1 81*, SENP8 block-2 3, SENP8 confirm 83*, SENP6 conf 82*, SENP7 conf 94*, Casp3 select 81* and Luc interf 81*.
Screening C[C@@H]1CN([C@@H](C)CO)C(=O)Cc2cc(NS(=O)(=O)c3ccc(F)cc3)ccc2O[C@@H]1CN(C)C returned LGR2 inh 15.
`CCN(CC)S(=O)(=O)c1cccc(-c2nc3n(n2)Cc2ccccc2-3)c1` gave SENP6 block -13, HSP90 refold inh -1, LGR2 inh -46, SENP7 inh 8, SENP8 block-1 -18 and SENP8 block-2 25.
`O=C(Nc1ccccc1)N1C[C@@H]2[C@H](c3ccccc31)[C@H](CO)N2C(=O)c1ccccc1F` gave LGR2 inh -9.
`CCNC(=S)NNC(=O)c1cc(-c2cccc(C)c2)nc2ccccc12` gave SENP6 block 85*, HSP90 refold inh 2, LGR2 inh 2, SENP7 inh 72*, SENP8 block-1 81*, SENP8 block-2 -65, SENP8 confirm 90*, SENP6 conf 90*, SENP7 conf 98*, Casp3 select 96* and Luc interf 92*.
`COc1ccc(-c2csc(-c3ccc(O)cc3)n2)cc1` gave SENP6 block -2, HSP90 refold inh -1, LGR2 inh -106, SENP7 inh 2, SENP8 block-1 -11 and SENP8 block-2 -25.
`C[C@H]1CN([C@@H](C)CO)C(=O)Cc2cc(NC(=O)Cc3cn(C)c4ccccc34)ccc2O[C@H]1CN(C)C` gave LGR2 inh -16.
CCOc1ccc2cc(C3CC(c4ccco4)=NN3S(C)(=O)=O)c(Cl)nc2c1 (stereo not drawn) was read as SENP6 block -10, HSP90 refold inh -1, LGR2 inh -17, SENP7 inh -2, SENP8 block-1 -9 and SENP8 block-2 -2.
Screening CC(C)C(=O)Nc1ccc2oc(-c3cc(F)c(F)cc3Cl)nc2c1 returned SENP6 block -7, HSP90 refold inh -4, SENP7 inh -17, SENP8 block-1 -10 and SENP8 block-2 -273.
`Cc1ccccc1-c1cnc2c(c1)C(=O)N([C@@H](C)CO)C[C@H](C)[C@@H](CN(C)C(=O)CC1CC1)O2` gave LGR2 inh -25.
For Cc1cc(N)n(-c2cc(C)c3ccccc3n2)n1 the results were SENP6 block 79*, HSP90 refold inh 4, LGR2 inh -24, SENP7 inh 81*, SENP8 block-1 73*, SENP8 block-2 9, SENP8 confirm -26, SENP6 conf 71*, SENP7 conf 93*, Casp3 select 79* and Luc interf 70*.
Cc1ccc(OCC(O)CNS(=O)(=O)c2ccccc2C(=O)O)cc1 (stereo not drawn) was read as SENP6 block -6, HSP90 refold inh 3, SENP7 inh 9, SENP8 block-1 -3 and SENP8 block-2 26.
O=C(C[C@H]1C[C@H]2c3cc(NC(=O)Cc4ccncc4)ccc3O[C@H]2[C@@H](CO)O1)NCc1cc(F)ccc1F was read as LGR2 inh 5.
For CO[C@@H]1CN(C)C(=O)c2cc(NC(C)=O)ccc2OC[C@H](C)N(Cc2cncnc2)C[C@H]1C the results were LGR2 inh 1.
Screening CCOC(=O)c1ccc(NC(=O)c2ccnn2C)cc1 returned SENP6 block 68*, LGR2 inh -55, SENP7 inh 58*, SENP8 block-1 59*, SENP8 block-2 9, SENP8 confirm 6, SENP6 conf 11, SENP7 conf 14, Casp3 select 6 and Luc interf 7.
Screening Cc1ccc(C(=O)N/N=C/c2ccc(-c3ccccc3[N+](=O)[O-])o2)cn1 returned SENP6 block 65*, HSP90 refold inh 11, LGR2 inh -9, SENP7 inh 30, SENP8 block-1 36, SENP8 block-2 2, SENP8 confirm -24, SENP6 conf -8, SENP7 conf -8, Casp3 select -5 and Luc interf -8.
Screening CC(=O)Nc1ccc(/C=C/c2noc(-c3ccccc3O)n2)cc1 returned SENP6 block -36, HSP90 refold inh -6, SENP7 inh 59*, SENP8 block-1 -7, SENP8 block-2 -237, SENP8 confirm 4, SENP6 conf 2, SENP7 conf 1, Casp3 select 0 and Luc interf 2.
